Pf Dd2 inh: P. falciparum Dd2 growth inhibitors, primary screen, SYBR Green fluorescence, single dose replicates | AID 1159554, 2015 | activity change, % at 10 µM | 72 h; active compounds read low | 94,000 compounds, 2.3% hits; in the data active means activity change below about -80%; inconclusive means no clear call, values can overlap the other calls
C diff growth: C. difficile growth inhibitors, primary screen, HTS; Clostridium difficile clinical isolate growth, OD600, 24 h; active compounds read low; growth activity, negative = inhibition, % at 16 µg/mL (by protocol); 86,000 compounds, 0.25% hits;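 active means mean growth activity at or below -80% and every replicate also at or below -80%; inconclusive means mean at or below -80% but some replicate above -80%; inactive means mean growth activity above -80%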
Numbers stand for hits; – = inactive; ? = inconclusive; · = not tested or not shown; ! = not active in a repeat. Compounds with a hit are over-represented: about 2.4% of the library has one in this group of screens.

SMILES | Pf Dd2 inh | C diff growth
CO[C@@H]1CN(C)C(=O)c2cc(NC(=O)c3nc4ccccc4s3)ccc2OC[C@@H](C)NC[C@H]1C | – | ·
O=S(=O)(c1ccc(-c2ccccc2)cc1)N1C[C@@H]2N[C@H](C1)C2c1ccc(-c2ccccc2)cc1 (some centres not stated) | -87! | –
COc1ccc2c3c(n(C)c2c1)[C@@H](CO)N(C(=O)Nc1ccc(F)cc1)CC31CN(C(=O)c2ccc3c(c2)OCO3)C1 | -87 | –
O=C(Cc1ccccc1)N1CC[C@@H]2[C@H]1c1cc(Br)ccc1N[C@@H]2CO | – | –
C[C@H](CO)N1C[C@H](C)[C@@H](CN(C)C(=O)Nc2ccc(-c3ccccc3)cc2)OCc2ccccc2-c2c(n(C)c3ccccc23)C1=O | -94 | –
CN1C(=O)c2cc(NC(=O)c3ccc(F)cc3)ccc2OC[C@@H]2O[C@H](CC(=O)N3CCOCC3)CC[C@@H]21 | – | –
COc1cccc(CN(C)C[C@@H]2OCc3ccccc3-c3c(n(C)c4ccccc34)C(=O)N([C@@H](C)CO)C[C@H]2C)c1 | – | –
COc1ccc(CN2CC3(CCN(C(=O)Cc4ccncc4)CC3)c3c([nH]c4cc(OC)ccc34)[C@@H]2CO)cc1 | -86.0 | –
C[C@H]1CN([C@@H](C)CO)C(=O)c2ccccc2-c2ccccc2CO[C@@H]1CN(C)Cc1ccc(Cl)c(Cl)c1 | -85 | –
C[C@@H]1CN([C@@H](C)CO)S(=O)(=O)c2ccc(-c3ccccc3)cc2O[C@@H]1CN(C)S(=O)(=O)c1ccccc1F | – | –
Cc1ccc(S(=O)(=O)Nc2ccc3c(c2)C(=O)N([C@H](C)CO)C[C@@H](C)[C@@H](CN(C)C(=O)Nc2ccccc2)OCCCC[C@@H](C)O3)cc1 | -83 | ·
COc1ccc2c3c([nH]c2c1)[C@H](CO)N(S(C)(=O)=O)CC31CN(C(=O)c2ccncc2)C1 | – | –
C[C@@H]1CN([C@@H](C)CO)C(=O)c2cccc(NC(=O)CCCCCC(=O)Nc3ccccc3N)c2O[C@H]1CN(C)Cc1ccc2c(c1)OCO2 | -88 | –
Cc1ccc(-c2ccc([C@H]3[C@@H](CO)N4CCCCN(S(=O)(=O)c5ccccc5C)C[C@@H]34)cc2)cc1 | – | –
C[C@H]1CN([C@@H](C)CO)C(=O)c2cccc(NC(=O)CCCCCC(=O)Nc3ccccc3N)c2O[C@@H]1CN(C)C(=O)Nc1cccc2ccccc12 | – | –
C[C@@H]1CCCCO[C@@H](CN(C)S(C)(=O)=O)[C@H](C)CN([C@@H](C)CO)C(=O)c2cc(NS(=O)(=O)c3ccc(Cl)cc3)ccc2O1 | – | –
CN(C)C(=O)C[C@H]1C=C[C@H](NC(=O)c2ccc(F)cc2)[C@H](CO)O1 | – | –
COc1ccc(NC(=O)N(C)C[C@H]2Oc3cc(C#CCC(C)C)ccc3S(=O)(=O)N([C@H](C)CO)C[C@H]2C)cc1 | -88 | –
COc1ccc(S(=O)(=O)N(C)C[C@@H]2OCCCC[C@H](C)Oc3ccc(NC(=O)c4ccccc4)cc3C(=O)N([C@H](C)CO)C[C@H]2C)cc1 | -83 | –
CO[C@H]1CN(C)C(=O)c2cc(NC(=O)NC(C)C)ccc2OC[C@H](C)N(CCC(F)(F)F)C[C@@H]1C | – | –
N#C[C@H]1[C@H](c2ccccc2C2=CCCCC2)[C@H](CO)N1C(=O)c1cccc(F)c1 | – | –
COc1ccc(C#Cc2ccc3c(c2)O[C@@H](CN(C)S(=O)(=O)c2ccccc2F)[C@H](C)CN([C@@H](C)CO)S3(=O)=O)cc1 | -82.0 | –
COc1cccc(C#Cc2ccc3c(c2)O[C@@H](CN(C)S(=O)(=O)c2ccccc2F)[C@H](C)CN([C@H](C)CO)S3(=O)=O)c1 | – | –
C[C@@H]1CN([C@@H](C)CO)C(=O)c2cccc(NC(=O)CCCCCC(=O)Nc3ccccc3N)c2O[C@@H]1CN(C)C(=O)NC1CCCCC1 | -86 | –
CC(C)NC(=O)Nc1cccc2c1O[C@H](CN(C)Cc1ccc(-c3ccccc3)cc1)[C@@H](C)CN([C@@H](C)CO)C2=O | – | –
SMILES | Pf Dd2 inh | C diff growth
Cc1ccc(S(=O)(=O)N(C)C[C@H]2Oc3ccc(NC(=O)CCCN(C)C)cc3CC(=O)N([C@@H](C)CO)C[C@@H]2C)cc1 | – | –
O=C(C[C@H]1C[C@H]2c3cc(NC(=O)c4ccc5c(c4)OCO5)ccc3O[C@H]2[C@H](CO)O1)NCC(F)(F)F | – | –
C[C@@H]1CCCCO[C@@H](CN(C)S(=O)(=O)c2cccs2)[C@@H](C)CN([C@H](C)CO)C(=O)c2cc(NC(=O)Nc3ccc(C(F)(F)F)cc3)ccc2O1 | – | –
Cc1ccc(S(=O)(=O)N(C)C[C@H]2OCCCC[C@H](C)Oc3ccc(NC(=O)Nc4ccccc4)cc3C(=O)N([C@@H](C)CO)C[C@@H]2C)cc1 | -83 | –
CC(=O)N(C)C[C@H]1Oc2ncc(C#Cc3ccccn3)cc2C(=O)N([C@H](C)CO)C[C@H]1C | – | –
C[C@@H]1CN([C@H](C)CO)C(=O)c2cc(C3=CCCCC3)cnc2O[C@H]1CN(C)C(=O)C1CCOCC1 | – | –
CCC(=O)N[C@@H]1CC[C@H](CC(=O)NCc2ccccc2OC)O[C@H]1CO | – | –
C[C@H](CO)N1C[C@H](C)[C@@H](CN(C)C(=O)Nc2ccc3c(c2)OCO3)OCCCC[C@H](C)Oc2ccc(NS(C)(=O)=O)cc2C1=O | – | –
O=S(=O)(NC[C@H]1CC[C@@H]2NC[C@@H]2O1)c1ccccc1F | – | –
Cc1ccc(S(=O)(=O)Nc2ccc3c(c2)C(=O)N([C@@H](C)CO)C[C@H](C)[C@H](CN(C)C(=O)Nc2ccc(F)cc2)O3)cc1 | – | –
C[C@@H]1CN([C@H](C)CO)C(=O)c2cc(NC(=O)Nc3ccc(C(F)(F)F)cc3)ccc2O[C@@H](C)CCCCO[C@H]1CN(C)Cc1ccc2c(c1)OCO2 | – | -100
C[C@@H]1CN([C@H](C)CO)C(=O)c2cc(NC(=O)Nc3ccccc3)ccc2O[C@@H](C)CCCCO[C@H]1CN(C)S(=O)(=O)c1ccc(Cl)cc1 | -81 | ·
COc1ccc(-c2ccccc2[C@H]2[C@@H](CO)N(C(=O)C3CCCCC3)[C@H]2C#N)cc1 | – | –
CCCN(C)C[C@H]1OCCCC[C@@H](C)Oc2ccc(NC(=O)C3CCCCC3)cc2C(=O)N([C@H](C)CO)C[C@@H]1C | – | –
C[C@@H]1CN([C@H](C)CO)C(=O)c2cc(NC(=O)Nc3ccc(F)cc3)ccc2O[C@@H](C)CCCCO[C@H]1CN(C)S(=O)(=O)c1cccs1 | – | –
C[C@@H]1CN([C@@H](C)CO)C(=O)c2ccccc2-c2ccccc2CO[C@@H]1CN(C)Cc1ccccc1C(F)(F)F | – | –
Cc1noc(C)c1NC(=O)Nc1cccc2c1O[C@@H](CN(C)C(=O)NC(C)C)[C@@H](C)CN([C@@H](C)CO)C2=O | – | –
CC(C)NC(=O)Nc1cccc2c1O[C@H](CN(C)C(=O)Nc1ccc3c(c1)OCO3)[C@@H](C)CN([C@@H](C)CO)C2=O | – | ·
COc1ccc(S(=O)(=O)N(C)C[C@H]2OCCCC[C@H](C)Oc3ccc(NC(=O)c4ccccc4)cc3C(=O)N([C@H](C)CO)C[C@H]2C)cc1 | -87 | –
CCCN(C)C[C@H]1OCCCC[C@@H](C)Oc2ccc(NC(=O)c3ccccc3)cc2C(=O)N([C@H](C)CO)C[C@H]1C | – | –
COc1ccc(S(=O)(=O)N(C)C[C@@H]2OCCCC[C@@H](C)Oc3ccc(N(C)C)cc3C(=O)N([C@H](C)CO)C[C@H]2C)cc1 | – | –

Source: PubChem
